Hits are enriched below; roughly 15% of the tested compounds scored in any of these assays.
DT40 TDP1 CPT: growth inhibition of DT40 Tdp1-/-;hTDP1 cells with camptothecin (screen for TDP1 inhibitors); Potency, µM (series often up to 46.2 µM), inactives show at the top dose activity change, negative = growth inhibition, actives largely listed as inhibitors; 420,000 compounds, 12% hits; chicken DT40 Tdp1-/-;hTDP1 cells + 20 nM CPT, ATP luminescence, 48 h; also: nearly all actives have a fitted effect of over 55% in size
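Chicken DT40 Tdp1-/- cells stably complemented with human TDP1 were seeded at 400 cells/well in medium containing 20 nM camptothecin, exposed to pin-transferred compounds, and grown at 37 °C for at least 48 hr. Viability was read as ATP luminescence.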
VP16 counter: counter-screen for ROR gamma inhibitors: Gal4-VP16 reporter; 310,000 compounds, 3.5% hits; Potency, µM (series often up to 53.6 µM), without a hit: at the top dose activity, negative = inhibition, most hits filed as inhibitors; Drosophila S2 Gal4-VP16 UAS-luciferase, luminescence, 20 h;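 also: Gal4-VP16 expression switched on by copper sulfate through the metallothionein promoter; nearly all actives have a fitted effect of over 50% in size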
TDP1 cell noCPT: qHTS for Inhibitors of human tyrosyl-DNA phosphodiesterase 1 (TDP1): qHTS in cells in absence of CPT. Potency, µM (titrated, usually from 46.2 µM), for the others: at the highest dose activity change, negative = growth inhibition, usual class: inhibitors. DT40 Tdp1-/- hTDP1 cells, no CPT, ATP luminescence, 48 h. 420,000 compounds, 15% hits; also: nearly all actives have a fitted effect of over 55% in size
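Stably hTDP1-transfected Tdp1-null chicken DT40 cells were treated with library compounds minus camptothecin and grown for at least 48 hr at 37 °C, after which cellular ATP was quantified by luminescence.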
RORg inh: ROR gamma (mouse) transcription inhibition | Drosophila S2 Gal4-RORgamma UAS-luciferase reporter, 20 h | Potency, µM (doses to about 53.6 µM), for the others: at the top dose activity change, negative = inhibition, most hits filed as inhibitors | 310,000 compounds, 5.4% hits | AID 2551; also: nearly all actives have a fitted effect of over 60% in size
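Compounds are pin-transferred onto Drosophila Schneider cells expressing a copper-inducible Gal4–ROR gamma transactivation domain fusion. After 1 hr, copper sulfate is added to 700 uM final; luciferase is read 20 hr later.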
12-LOX inh: ALOX12 (human) lipoxygenase inhibition. purified 12hLO, xylenol orange hydroperoxide absorbance. Potency, µM (doses to about 108 µM), inactives show top-dose activity change, negative = inhibition, hits mostly inhibitors. 580,000 compounds, 1.1% hits. AID 1671190
Target sequence (P18054 whole entry, looked up): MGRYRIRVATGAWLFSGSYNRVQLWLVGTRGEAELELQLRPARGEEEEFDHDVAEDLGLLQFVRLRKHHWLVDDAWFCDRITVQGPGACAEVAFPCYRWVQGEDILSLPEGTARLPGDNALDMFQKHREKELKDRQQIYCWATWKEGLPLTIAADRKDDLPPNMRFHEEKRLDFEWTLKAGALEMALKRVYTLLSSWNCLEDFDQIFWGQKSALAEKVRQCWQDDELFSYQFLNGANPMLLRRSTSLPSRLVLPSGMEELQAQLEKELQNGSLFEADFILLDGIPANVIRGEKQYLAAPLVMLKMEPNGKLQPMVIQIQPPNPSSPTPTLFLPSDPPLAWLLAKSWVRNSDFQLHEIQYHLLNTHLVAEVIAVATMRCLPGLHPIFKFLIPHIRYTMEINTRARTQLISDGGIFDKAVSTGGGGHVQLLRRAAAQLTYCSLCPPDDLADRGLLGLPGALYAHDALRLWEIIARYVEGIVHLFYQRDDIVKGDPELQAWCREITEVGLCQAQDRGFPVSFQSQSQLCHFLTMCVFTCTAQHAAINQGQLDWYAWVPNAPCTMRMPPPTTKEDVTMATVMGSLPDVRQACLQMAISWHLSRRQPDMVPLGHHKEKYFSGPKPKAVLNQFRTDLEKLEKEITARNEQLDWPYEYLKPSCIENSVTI
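Purified human 12hLO (150 nM final) in 25 mM Hepes, 0.01% Triton X-100, pH 7.0 was preincubated 15 min at room temperature with compound. Then 40 uM arachidonic acid was added, 30 min. Hydroperoxide was read by Fe-XO absorbance ratio 573/405 nm.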
ELG1 DNA repair: blocks ELG1-dependent DNA repair in HEK293T cells; HEK293T ELG1-luciferase reporter, luminescence, 16 h; DNA damage induced by 5-fluorouridine; Potency, µM (doses to about 46.1 µM), without a hit: at the top dose activity change, negative = inhibition, most hits filed as inhibitors; 330,000 compounds, 2.3% hits; also: nearly all actives have a fitted effect of over 55% in size
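Quantitative HTS, concentration-response format. 2,000 cells/well co-treated with 5-fluorouridine and compound, 16 hr in 5% CO2 at 37 °C; ONE-Glo luminescence read after 30 min.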
* hit, by the source's call; ? = inconclusive; . = not tested or not shown; [ ] = another dose, or the depositor's remark. Calls follow the shape of the dose curve; as a rule, active = well fitted curve in the direction sought with a large enough effect; inconclusive = small, poorly fitted or top-dose-only effect, or another doubt; inactive = no such curve, though single readings can be large; an effect the other way counts as inactive or inconclusive. % is scaled to controls: 0 for no effect and ±100 for the full control effect; potency is read from the fitted curve at half-maximal effect.

SMILES | DT40 TDP1 CPT | VP16 counter | TDP1 cell noCPT | RORg inh | 12-LOX inh | ELG1 DNA repair
Cc1ccc(SCCCCN2CCNCC2)cc1 | 20.6µM* | 5.1% | ? | 18.2% | ? | ?
C#CCOCCOCCOCCNc1nc(N2CCN(C(=O)[C@H](CCCCN)n3cc(CC(C)O)nn3)CC2)nc(N2CCN(C(=O)[C@H](CCCCN)n3cc(CC(C)O)nn3)CC2)n1 (stereo partly drawn) | 17.7% | . | 6.4% | . | 12.6µM* | 18.2%
Cc1ccc(NC(=O)Nc2nnc(SCC(=O)N3CCC(C)CC3)s2)cc1 | ? | . | 23.1µM* | . | -15.3% | .
CC(=O)Nc1ccc(S(=O)(=O)N2CC3(C)CC2CC(C)(C)C3)cc1 (stereo not drawn) | -5.6% | -1.6% | ? | 3.5% | -2.4% | 3.7%
CCCNC(=O)c1c(N)n(-c2ccc3c(c2)OCO3)c2nc3ccccc3nc12 | 8.2µM* | 3.1% | 14.6µM* | 4.7% | 0.0% | 14.5%
CC(=O)Nc1ccc(C2(C(=O)NCc3ccc(F)cc3F)CCCCC2)cc1 | . | . | . | . | 22.8% | .
CC(=O)c1nn(-c2ccccc2)cc1C(=O)c1ccc(C)cc1 | ? | . | 23.1µM* | . | 0.0% | .
CC(=O)N1N=C(c2ccccc2O)CC1c1cccs1 (stereo not drawn) | ? | 20.3% | 6.51µM* | -14.5% | 14.2% | 0.1%
COc1ccccc1-c1nc(S(=O)(=O)c2ccccc2)c(N2CCCCC2)o1 | ? | 0.7% | ? | 14.5% | ? | 0.7%
O=C1Cc2cc(-c3csc(NC4CC4)n3)ccc2N1 | . | . | . | . | 39.8µM* | .
C#CCNC(=O)c1csc([C@@H]2O[C@H](CO)[C@@H](O)[C@H]2O)n1 | 16.4µM* | . | ? | . | -2.1% | .
O=C(NCC1CCN(C(=O)c2ccc([N+](=O)[O-])cc2)CC1)C(=O)Nc1ccccc1 | ? | 6.8% | 20.6µM* | 18.6% | -7.1% | ?
CCCN1C(=O)C(Cc2nc3ccccc3c(=O)n2-c2ccc(OC)cc2)c2cc(C)ccc21 (stereo not drawn) | 9.2µM* | . | 4.11µM* | . | ? | .
O=C(NN(c1ccccc1)c1ccccc1)c1cccs1 | . | . | . | . | -26.4% | .
CC(=O)c1ccc2c(c1)C1C=CCC1C(c1ccc(S(=O)(=O)N3CCOCC3)cc1)N2 (stereo not drawn) | -19.2% | -1.6% | ? | 20.8% | ? | 0.0%
CC(=O)c1cccc(-c2ccnc3c2CC(C(=O)NC(C)C)O3)c1 (stereo not drawn) | 9.2% | . | 6.7% | . | -0.5% | .
CN(C)CCNC1CCCCC1 | . | . | . | . | 16.7% | .
Cc1ccc(-c2cccc(COc3cnc4c(ccn4CC(=O)O)c3)c2)cc1 | . | . | . | . | -7.4%[176 µM] | .
O=C1c2ccccc2C(=O)c2cc(S(=O)(=O)Nc3cccc4cccnc34)ccc21 | . | -92.8% | . | 0.891µM* | . | .
COc1ccc(OC)c(S(=O)(=O)Nc2cccc(O)c2)c1 | -1.6% | . | -5.3% | . | 449.2% | .
Cn1ncc2c(NCCc3ccccc3)nc(Cl)nc21 | 23.1µM* | . | 20.6µM* | . | 0.3% | .
C#CCOCCOCCOCCNc1nc(N2CCN(C(=O)CCCCCCCCCCNC(=O)[C@H]([C@@H](C)CC)n3cc(CCCCN=C(N)N)nn3)CC2)nc(N2CCN(C(=O)CCCCCCCCCCNC(=O)[C@H](CCCCN)n3cc(C)nn3)CC2)n1 | 23.1µM* | . | 8.2µM* | . | . | ?
Cc1nn(-c2ccccc2)nc1C(=O)Nc1ccc2[nH]ncc2c1 | -26.0% | -0.7% | 20.6µM* | -8.2% | 47.8% | -15.7%
S=c1[nH]nc(Cc2sc(-c3ccccc3)nc2-c2ccccc2)o1 | 7.5% | ? | ? | 11.2µM* | ? | -0.8%
Cn1cc(CC(=O)Nc2ccc(C(F)(F)F)cc2)c2ccccc21 | . | . | . | . | -1.5% | .
SMILES | DT40 TDP1 CPT | VP16 counter | TDP1 cell noCPT | RORg inh | 12-LOX inh | ELG1 DNA repair
CCOc1ccc(CCNC(=O)c2ccc(Cn3c(=O)c4cccn4c4cccnc43)cc2)cc1 | 13µM* | . | 20.6µM* | . | ? | .
CN1CCC(OC(c2ccccc2)c2ccc(Cl)cc2)C1 (stereo not drawn) | ? | . | 20.6µM* | . | -9.1% | .
CCn1c2ccccc2c2cc(NC(=O)CSc3nnc(-c4cccc(C)c4)o3)ccc21 | ? | -0.3% | ? | -9.8% | -7.0% | ?
CN(CC1(C)CCOCC1)C(=O)c1ccccc1Cl | . | . | . | . | 23.1% | .
O=C(NCC1CC1)Nc1ccc(Cl)cc1 | -15.0% | 3.5% | ? | 18.6% | 0.0% | ?
O=C(Nc1ccc(Oc2ccccc2)cc1)c1ccc(F)c(S(=O)(=O)N2CCN(c3ccccc3F)CC2)c1 | 5.8µM* | . | 4.61µM* | . | -34.6% | .
Cc1ccc(NC(=O)Cn2c(=O)oc3cc(S(=O)(=O)N4CCCCC4)ccc32)c(Cl)c1 | ? | . | 11.6µM* | . | -17.3% | .
C=CCN1C(=O)C(CCCC)NC1=S (stereo not drawn) | 4.8% | ? | -8.2% | ? | -16.4% | 3.7%
CC1CCc2nc(NC(=O)CSc3nc4ccccc4o3)sc2C1 (stereo not drawn) | ? | ? | 18.4µM* | ? | 3.0% | ?
Cc1c(C)n(CCN(C)C)c2ccc(C(=O)OCCN(C)C)cc12 | ? | -7.6% | 21.1µM* | 0.6% | -18.6% | -12.2%
CCc1cccc(NC(=S)N(CCOC)C(C)c2ccco2)c1 (stereo not drawn) | ? | -2.8% | ? | -23.0% | -2.2% | -2.0%
COc1ccccc1CCNC(=O)c1cc(C2CC2)nc2c1cnn2C(C)C | ? | . | 23.1µM* | . | ? | -8.6%
CC(C)N1C(=O)/C(=C\c2nc3ccccc3c(=O)[nH]2)c2ccccc21 | ? | ? | 29.1µM* | -33.1% | ? | ?
COc1ccc(S(=O)(=O)N2CCOC23CCN(S(=O)(=O)c2ccc(Cl)cc2)CC3)cc1 | ? | . | ? | . | -2.2% | -9.2%
Cn1nc(CC(=O)N2CCC(C(=O)N3CCCCCC3)CC2)c2ccccc2c1=O | . | . | . | . | -15.5% | .
Cc1ccc(Cl)cc1NC(=O)CSc1nc2c(c(=O)[nH]1)CN(Cc1ccccc1)CC2 | -15.7% | . | ? | . | -2.6% | .
O=C(Cn1c(=O)oc2ccccc21)N1CCc2nn(CC3CC3)c(=O)n2CC1 | . | . | . | . | 17.4% | .
CCOc1ccc(NC(=O)C(C)Oc2ccc(F)cc2)c2cccnc12 (stereo not drawn) | . | . | . | . | 5.7% | .
O=C(CSc1nc2ccccc2c(=O)n1-c1ccc(F)cc1F)NC(=O)NC1CCCC1 | . | . | . | . | -0.7% | .
Cc1cccc(CN2CCc3c(OCC(=O)NCc4ccco4)cccc3C2=O)c1 | ? | -9.5% | ? | ? | -8.6% | ?

High-throughput results: PubChem, National Center for Advancing Translational Sciences (NCATS)
